Our source for the Potency, outcome and max response values is PubChem BioAssay (NCATS).

For assay [1], the target named is Dual specificity protein kinase CLK4 (Homo sapiens) (UniProt Q9HAZ1). The assay is described as follows: qHTS Assay for Inhibitors of CDC-like Kinase 4 (ADP-FP Assay) (AID 1795).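 Further: recombinant human CLK4 phosphorylating RS repeat peptide at 1 µM ATP; on the % scale 0 is the no-effect control and ±100 the full control effect; nearly all actives have a fitted effect of over 60% in size.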 The note with it: Transcreener ADP fluorescence polarization; series mostly up to 50 µM. Summed up:
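Recombinant Clk4 (6.25 nM) phosphorylated 100 uM RS repeat peptide with 1 uM ATP in 25 mM Tris pH 7.5, 10 mM MgCl2, 0.5 mM EGTA, 2.5 mM DTT, 0.01% Triton X-100 for 1 h. ADP was detected by Transcreener ADP2 competitive fluorescence polarization after 30 min at room temperature.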
(Quantitative high-throughput screening tests each substance at several concentrations.)

Assay [2] addresses Phospholipid hydroperoxide glutathione peroxidase GPX4 (Homo sapiens) (UniProt P36969). Put plainly: Primary qHTS Assay for Inhibitors of Recombinant Selenoprotein Glutathione Peroxidase 4 (GPX4) (AID 1845192). Further: nearly all actives have a fitted effect of over 65% in size. The note with it: recombinant GPX4, GR-coupled NADPH fluorescence, 15 min; series mostly up to 50 µM. Summed up: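 Steps: GPX4 plus compound, 30 min RT; add GR/GSH/NADPH master mix; start with cumene hydroperoxide; read 340/450 nm fluorescence at 0 and 15 min. Finals were 200 nM GPX4, 1 mM GSH, 0.5 mM CHP, 0.5 mM NADPH, 100 nM GR.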

The target in assay [3] is ATP-dependent 6-phosphofructokinase (Trypanosoma brucei brucei) (UniProt O15648). The assay is described as follows: qHTS Assay to Find Inhibitors of T. brucei phosphofructokinase: hit validation (AID 492961).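 Further: luminescence reports ADP formed as PFK phosphorylates fructose-6-phosphate with ATP; on the % scale 0 is the no-effect control and ±100 the full control effect.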 The note with it: T. brucei PFK, ADP-Glo luminescence; series mostly up to 24.3 µM. Summed up: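 Compounds titrated; %activity normalized to 0x and 1x enzyme controls, curve-fitted. Readout: ADP-Glo luminescence after 45 min room-temperature reaction of 1.25 nM PFK, 0.1 mM ATP, 0.5 mM F6P, pH 8.0.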
Sequence of ATP-dependent 6-phosphofructokinase (Trypanosoma brucei brucei) (O15648 whole entry, looked up): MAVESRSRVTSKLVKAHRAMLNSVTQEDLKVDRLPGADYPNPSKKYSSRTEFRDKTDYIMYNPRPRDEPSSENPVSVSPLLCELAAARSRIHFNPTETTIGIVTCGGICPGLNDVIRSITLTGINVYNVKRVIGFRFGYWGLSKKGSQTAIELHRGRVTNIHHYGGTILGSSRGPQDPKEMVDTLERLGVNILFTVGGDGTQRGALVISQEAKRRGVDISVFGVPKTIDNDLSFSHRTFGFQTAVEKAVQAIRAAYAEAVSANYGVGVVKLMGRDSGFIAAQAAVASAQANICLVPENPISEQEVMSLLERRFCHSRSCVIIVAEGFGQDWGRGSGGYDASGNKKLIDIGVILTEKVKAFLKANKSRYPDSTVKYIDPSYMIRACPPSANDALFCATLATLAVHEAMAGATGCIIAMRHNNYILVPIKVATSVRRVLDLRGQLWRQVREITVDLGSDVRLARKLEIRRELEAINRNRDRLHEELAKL

The target of assay [4] is Luciferin 4-monooxygenase (Photinus pyralis) (UniProt P08659). Put plainly: Biochemical firefly luciferase enzyme assay for NPC (AID 624030).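 Further: purified P. pyralis luciferase at 10 nM with luciferin and ATP substrate; 0% = DMSO and -100% = full luciferase inhibition by PTC124 control; nearly all actives have a fitted effect of over 70% in size.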 Particulars: purified P. pyralis luciferase, luminescence, 5 min; series mostly up to 58.6 µM. A digest of the protocol: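 Purified P. pyralis luciferase at 10 nM in 50 mM Tris Acetate (final), luminescence read within 5 minutes of enzyme addition to compounds. Activity normalised to PTC124 versus DMSO; concentration-response curves classed by r2, magnitude and activity.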
Sequence of Luciferin 4-monooxygenase (Photinus pyralis) (P08659 whole entry, looked up): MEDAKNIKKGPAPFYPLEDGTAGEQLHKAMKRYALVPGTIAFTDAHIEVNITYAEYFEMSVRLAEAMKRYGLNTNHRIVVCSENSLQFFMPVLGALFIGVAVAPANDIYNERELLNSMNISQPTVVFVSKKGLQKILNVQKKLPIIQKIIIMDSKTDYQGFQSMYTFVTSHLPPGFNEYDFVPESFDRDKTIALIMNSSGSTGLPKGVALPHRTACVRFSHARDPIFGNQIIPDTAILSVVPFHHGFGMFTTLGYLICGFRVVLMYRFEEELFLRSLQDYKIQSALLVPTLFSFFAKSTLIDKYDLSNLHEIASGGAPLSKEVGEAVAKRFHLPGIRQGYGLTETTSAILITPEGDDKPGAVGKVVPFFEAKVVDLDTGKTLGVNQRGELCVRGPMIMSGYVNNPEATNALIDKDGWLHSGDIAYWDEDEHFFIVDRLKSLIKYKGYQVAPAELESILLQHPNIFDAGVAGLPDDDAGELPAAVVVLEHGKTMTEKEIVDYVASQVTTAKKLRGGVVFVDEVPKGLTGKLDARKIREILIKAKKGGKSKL

Assay [5] concerns 3D7. Put plainly: qHTS profiling for inhibitors of Plasmodium falciparum proliferation (AID 504749). Further: nearly all actives have a fitted effect of over 60% in size. Further: potency means the concentration at half of the fitted maximal effect. The note with it: P. falciparum in erythrocytes, SYBR Green DNA, 72 h; series mostly up to 12.8 µM. A digest of the protocol: (§1)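 Each compound contacts P. falciparum-infected red blood cells for 72 h at 37 C; lysis buffer (Tris, EDTA, saponin, Triton X, SYBR Green I) is added and fluorescence measured next morning; values normalized to controls.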

Assay [6] deals with CP191. The assay is described as above. Particulars: P. falciparum in erythrocytes, SYBR Green DNA, 72 h; series mostly up to 12.8 µM. A digest of the protocol:
as §1

For assay [7], the system named is CP192. The assay is described as above. Particulars: P. falciparum in erythrocytes, SYBR Green DNA, 72 h; series mostly up to 28.7 µM. Summed up:
as §1

Assay [8] relates to CP201. Described as above. The note with it: P. falciparum in erythrocytes, SYBR Green DNA, 72 h; series mostly up to 12.8 µM. Summed up: as §1
Assay [9] deals with CP286. The assay is described as above. The note with it: P. falciparum in erythrocytes, SYBR Green DNA, 72 h; series mostly up to 12.8 µM. A digest of the protocol: as §1
Assay [10] concerns DFO2036. The assay is described as above. Particulars: P. falciparum in erythrocytes, SYBR Green DNA, 72 h; series mostly up to 12.8 µM. Summed up: as §1
Assay [11] relates to Dd2. The assay is described as above. Particulars: P. falciparum in erythrocytes, SYBR Green DNA, 72 h; series mostly up to 12.8 µM. A digest of the protocol: as §1
In assay [12] the test system is HB3. Described as above. The note with it: P. falciparum in erythrocytes, SYBR Green DNA, 72 h; series mostly up to 12.8 µM. Summed up: as §1
Assay [13] deals with PC49. The description is as above. The note with it: P. falciparum in erythrocytes, SYBR Green DNA, 72 h; series mostly up to 12.8 µM. A digest of the protocol: as §1
Assay [14] is described as follows: HepG2 viability counterscreen (readout 2: ATP content) against the NCATS DSHEA and TCM libraries (AID 1794840). Further: 0% is about no effect. Particulars: ATP content luminescence; series mostly up to 27.3 µM. Summed up:
(§2)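 HepG2 cells, 1,000/well, attached ~4 h, then exposed ~24 h at 37C to substances. Protease activity read by fluorescence of 25 uM GF-AFC (Ex/Em 380/510 nm) after 30 min; ATP then by CellTiter-Glo luminescence.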

Assay [15] in a line: HepG2 viability counterscreen (readout 1: protease activity) against the NCATS DSHEA and TCM libraries (AID 1794841).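 Further: cells exposed to compounds for about 24 h before the protease read; 0% is about no effect.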 Particulars: qHTS concentration series; series mostly up to 27.3 µM. Summed up: as §2
(Counterscreens check selectivity or assay interference.)

Assay [16] deals with Cytochrome P450 2D6 (Homo sapiens) (UniProt P10635). The assay is described as follows: qHTS for inhibitors of CYP2D6 against the NCATS DSHEA and TCM libraries (AID 1919972). Further: potency means the concentration at half of the fitted maximal effect. Particulars: CYP2D6 enzymatic inhibition, luminescence qHTS; series mostly up to 34.1 µM. A digest of the protocol:
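CYP2D6 enzyme with pro-luciferin substrate in manufacturer buffer (typically 100 mM KPO4), preincubated 15 min RT with substances (most at 19.5 nM upward); NADPH regeneration system (1x) started 30–45 min RT reaction; P450-Glo luminescence read after 30 min; quinidine as intraplate control.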

Assay [17] in a line: KB-3-1 P-gp reporter qHTS against the NCATS DSHEA and TCM libraries (AID 1919975). Further: 0% is about no effect. Particulars: KB-3-1 parental cells, CellTiter-Glo luminescence viability, 72 h; series mostly up to 26.1 µM. A digest of the protocol: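 Parental KB-3-1 cells, 500 cells/well, in DMEM with 10% FBS, exposed 72 h at 37 C to compounds in concentration-response. Viability read by CellTiter-Glo luminescence after 30 min at room temperature.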

Assay [18] is described as follows: qHTS Counterscreen for compound interference against the NCATS DSHEA and TCM libraries (AID 1919978).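 Further: compounds preincubated with 1 µM D-luciferin or buffer before detection reagent; % of control where 0% means no effect.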 The note with it: firefly luciferase detection reagent interference, luminescence. Summed up: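 Firefly luciferase detection reagent was added after compounds (19.5 nM–39.8 uM final) had been incubated 15 min at room temperature with 1 uM D-luciferin or with 100 mM phosphate buffer alone. Luminescence was read after 30 min at room temperature.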

Assay [19] can be described thus: Dual reporter qHTS for agonist of Pregnane X Receptor (hPXR) against the NCATS DSHEA and TCM libraries: Fluorescence readout (AID 1920058). Further: 0% is about no effect. The note with it: PXR dual reporter cells; series mostly up to 40 µM. A digest of the protocol:
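Cells were plated at 2000 per well and allowed to attach for 5 h. Test substances were pinned in and incubated roughly 24 h. CellTiter-Fluor was then added and fluorescence measured after 1 h.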

The nature of assay [20]: Dual reporter qHTS for antagonist of Pregnane X Receptor (hPXR) against the NCATS DSHEA and TCM libraries: Fluorescence Readout (AID 1920061). Further: 0% is about no effect. Particulars: PXR dual reporter cells, antagonist mode; series mostly up to 40 µM. Summed up: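 Antagonist mode: rifampicin 2 uM final co-added with compounds to hPXR-LucHepG2 cells for 24 h at 37C. Viability by CellTiter-Fluor, Ex/Em 405/540 nm, 1 h; reporter by ONE-Glo luminescence.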

A number with no mark means an inactive call. Results filed as inconclusive are left out. Calls of active or inactive are those of the source. The call rests on the fitted dose curve; in most records, active means well fitted curve in the direction sought with a large enough effect; inconclusive means small, poorly fitted or top-dose-only effect, or another doubt; inactive means no such curve, though single readings can be large; an effect the other way counts as inactive or inconclusive.

Sequence of Cytochrome P450 2D6 (Homo sapiens) (P10635 whole entry, looked up): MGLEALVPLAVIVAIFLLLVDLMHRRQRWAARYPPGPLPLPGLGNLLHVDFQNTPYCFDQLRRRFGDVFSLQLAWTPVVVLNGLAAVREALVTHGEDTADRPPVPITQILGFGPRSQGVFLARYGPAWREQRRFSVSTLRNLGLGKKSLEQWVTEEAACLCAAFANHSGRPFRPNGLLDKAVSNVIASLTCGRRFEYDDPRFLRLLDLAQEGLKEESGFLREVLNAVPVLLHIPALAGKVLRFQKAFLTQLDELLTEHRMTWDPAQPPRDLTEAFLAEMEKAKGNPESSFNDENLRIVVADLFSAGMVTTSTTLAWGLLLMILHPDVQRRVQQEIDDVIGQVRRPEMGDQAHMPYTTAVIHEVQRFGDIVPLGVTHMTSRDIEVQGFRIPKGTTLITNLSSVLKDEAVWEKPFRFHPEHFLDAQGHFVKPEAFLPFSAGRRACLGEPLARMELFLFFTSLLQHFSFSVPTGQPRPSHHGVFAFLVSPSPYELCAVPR
Sequence of Phospholipid hydroperoxide glutathione peroxidase GPX4 (Homo sapiens) (P36969 whole entry, looked up): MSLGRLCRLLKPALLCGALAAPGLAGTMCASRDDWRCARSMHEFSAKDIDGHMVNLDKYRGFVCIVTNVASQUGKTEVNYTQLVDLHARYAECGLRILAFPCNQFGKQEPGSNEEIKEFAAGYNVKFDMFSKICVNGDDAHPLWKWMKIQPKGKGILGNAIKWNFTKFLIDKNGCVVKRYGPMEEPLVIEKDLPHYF
Sequence of Dual specificity protein kinase CLK4 (Homo sapiens) (Q9HAZ1 whole entry, looked up): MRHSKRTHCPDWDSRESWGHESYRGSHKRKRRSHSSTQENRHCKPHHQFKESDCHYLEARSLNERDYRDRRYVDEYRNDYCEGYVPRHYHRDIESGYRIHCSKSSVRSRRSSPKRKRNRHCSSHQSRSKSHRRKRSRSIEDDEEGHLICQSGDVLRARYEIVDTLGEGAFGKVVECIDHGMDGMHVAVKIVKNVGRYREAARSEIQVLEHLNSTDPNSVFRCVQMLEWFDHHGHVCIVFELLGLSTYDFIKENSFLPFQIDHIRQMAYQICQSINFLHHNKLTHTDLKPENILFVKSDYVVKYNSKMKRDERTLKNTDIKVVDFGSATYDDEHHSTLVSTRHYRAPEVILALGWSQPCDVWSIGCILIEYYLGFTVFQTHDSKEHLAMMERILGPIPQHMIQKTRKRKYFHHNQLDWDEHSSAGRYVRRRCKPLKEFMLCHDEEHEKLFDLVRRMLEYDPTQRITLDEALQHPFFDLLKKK

With `FC(F)(F)c1ccccc1-c1ccc2ncnc(N3CCOCC3)c2c1`, the Potency result in assay [1] was “inactive”.
As for `CC1(C)SC2C(NC(=O)Cc3ccccc3)C(=O)N2C1C(=O)O` (stereo unspecified), the result in assay [2] was inactive.
`C[C@@H]1CCC[C@H](C)N1NC(=O)c1ccc(Cl)c(S(N)(=O)=O)c1`: the compound was classed as inactive in assay [3], in [4] and in assay [2]. In addition, the Potency entry in assay [5], in assay [6], in assay [7], in [8], in assay [9] and in [10] was “inactive” each time. The Potency entry in assay [11], in assay [12] and in assay [13] was “inactive” in each case.
As for `C=C[C@](C)(O)CCC=C(C)C`, the outcome in [14], in assay [15], in assay [17], in assay [19] and in assay [20] was inactive. For the same compound, the Potency entry in assay [16] is “inactive”. The max response in [18] was -3.94%.
Turning to `O=c1c(-c2ccc(F)cc2)nc2cnc(N3CCOCC3)nc2n1C1CC1`, the Potency result in assay [1] was “inactive”.
In the case of `COc1ccc2ccc(=O)oc2c1`, the call in assay [14], in assay [15], in assay [17], in assay [19] and in assay [20] was inactive. For the same compound, the Potency result in [16] is “inactive”. Further, the max response in assay [18] is 3.31%.
In the case of `CC(C)(S)[C@H](N)C(=O)O`, in assay [2], the outcome was “inactive [at 4.52 µM]”.
As for `Cc1cnc(CNc2ncnc3ccc(-c4ccccc4C(F)(F)F)cc23)cn1`, the Potency entry in [1] was “inactive”.
Turning to `COc1ccccc1CNc1cc(-c2cccc(C#N)c2)ncn1`, the Potency entry in [1] is “inactive”.
Regarding `C=C(C)[C@H]1CC=C(C)C(=O)C1`, the call in assay [14], in assay [15], in [17], in [19] and in [20] was inactive. Besides, in assay [16], the Potency result is “inactive”. For the same compound, in assay [18], the max response is 1.32%.
`CC12CC[C@@H]3c4ccc(OS(=O)(=O)O)cc4CC[C@H]3C1CCC2=O` (stereo partly specified): the call in assay [4] and in assay [2] was inactive.
With `COc1ccccc1CNc1ncnc2ccc(-c3cccc(C#N)c3)cc12`, in assay [1], the Potency result was “inactive”.
Still for that read-out and setting: in the case of `COCCn1c(=O)c(C)nc2cnc(Nc3ccccc3)nc21` it was “inactive”.
`O=C(/C=C/c1ccc(O)c(O)c1)OC(Cc1ccc(O)c(O)c1)C(=O)O` (stereo unspecified): the compound was called inactive in [14], in assay [15], in assay [17], in [19] and in [20]. Also, in assay [16], the Potency result is “inactive”. Also, the max response in [18] is -4.37%.
As to `CN(C)CC/C=C1\c2ccccc2CSc2ccccc21`, the call in [3], in assay [4] and in [2] was inactive. In addition, the Potency entry in assay [5], in assay [6], in assay [7], in assay [8], in [9] and in assay [10] was “inactive” in each case. Besides, the Potency result in assay [12] and in [13] was “inactive” throughout. In addition, the Potency in assay [11] was 1780 nM (active).
In the case of `NC(Cc1c[nH]c2ccccc12)C(=O)O` (stereo unspecified), the call in [14], in [15], in assay [17], in assay [19] and in assay [20] was inactive. The Potency entry in assay [16] was “inactive”. In addition, the max response in assay [18] is 1.56%.
With `COc1ncc2nc(-c3cccs3)c(=O)n(C)c2n1`, in assay [1], the Potency result is “inactive”.
For the compound `COC(=O)C1=CO[C@@H](C)[C@H]2CN3CCc4c([nH]c5ccccc45)[C@@H]3C[C@H]12`, the compound was classed as inactive in assay [14], in assay [15], in assay [17], in assay [19] and in assay [20]. Also, in [16], the Potency was 39.8 nM (active). The max response in assay [18] was -2.56%.
Turning to `CN1C(CC(=O)c2ccccc2)CCCC1CC(O)c1ccccc1` (stereo unspecified), the result in assay [2] was inactive.
As to `CN1[C@@H]2CC[C@H]1CC(OC(=O)[C@@H](O)c1ccccc1)C2` (stereo partly specified), the compound was called inactive in assay [3] and in assay [4]. For the same compound, the Potency entry in [5], in assay [6], in [7], in assay [8], in assay [9] and in assay [10] was “inactive” throughout. Besides, the Potency result in assay [11], in assay [12] and in [13] was “inactive” throughout.
For `CN1CCCC[C@@H]1CCN1c2ccccc2Sc2ccc(S(C)=O)cc21` (stereo partly specified), the outcome in [3] and in [4] was inactive. Besides, the Potency result in [5], in assay [6], in assay [7], in [8], in assay [9] and in assay [10] was “inactive” throughout. In addition, the Potency entry in assay [11], in [12] and in [13] was “inactive” in each case.
On to `CC[C@@]12CCCN3CCc4c(n(c5ccccc45)C(=O)C1)[C@H]32`, for which the call in assay [3] and in assay [4] was inactive. The Potency entry in assay [5], in [6], in assay [7], in assay [8], in assay [9] and in assay [10] was “inactive” throughout. Also, the Potency result in assay [11], in [12] and in assay [13] was “inactive” throughout.
